# HCMV inh = human cytomegalovirus inhibition; HFF cells, HCMV-luciferase reporter, 72 h; hits give low values; actives 4.5% (n = 410,000); activity change, negative = inhibition, % at 57.5 µM; in the data active = activity change below about -60%; inconclusive = no clear call, values can overlap the other calls; inactive = above about -39%
#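 Screen run at 2 compound doses on HFFs infected with reporter HCMV, MOI 1 PFU/cell. Luciferase activity from cell lysates at 72 h post infection gave inhibition relative to buffer-only and Salinomycin wells.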
# FMDV inh = foot and mouth disease virus antiviral activity; FMDV antiviral cell-based qHTS; Potency, µM (highest dose often 57.9 µM), for the others: top-dose activity change, negative = inhibition, actives largely listed as inhibitors; actives 1.2% (n = 410,000); calls by dose curve; tested in HEK293T cells; also: read-out not given here; potency is read from the fitted curve at half-maximal effect; nearly all actives have a fitted effect of over 45% in size
# VACV Venus inh = inhibitors of vaccinia virus (Venus reporter). Vaccinia virus Venus reporter expression, fluorescence. Potency, µM (doses to about 36.5 µM), inactives show at the top dose activity change, negative = inhibition, actives largely listed as inhibitors. actives 0.46% (n = 330,000); calls by dose curve; tested in A549 cells; also: potency is read from the fitted curve at half-maximal effect; nearly all actives have a fitted effect of over 30% in size
# HCV inhibitor = HCV inhibition; Huh7.5.1 HCVcc-Cre infection, luciferase reporter, 44 h; Potency, µM (top dose mostly 41.8 µM), inactives show top-dose activity change, negative = inhibition, actives largely listed as inhibitors; actives 3.4% (n = 340,000); AID 651820; active = well fitted inhibition curve with a large enough effect; inconclusive = small, poorly fitted or top-dose-only effect, or another doubt; inactive = no such curve, though single readings can be large or run the other way; also: potency is read from the fitted curve at half-maximal effect
#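 Whole-lifecycle infectious HCVcc-Cre system; cells 1,000/well, compound then virus (~0.5 moi) added 4 h after plating, 44 h culture. Luciferase read 15 sec following 15 min substrate incubation, room temp.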
# VACV mCherry inh = vaccinia inhibition (mCherry reporter) | Vaccinia virus mCherry reporter infection, fluorescence | Potency, µM (top dose mostly 36.5 µM), for the others: top-dose activity change, negative = inhibition, usual class: inhibitors | actives 0.63% (n = 310,000); calls by dose curve; tested in A549 cells; also: potency is read from the fitted curve at half-maximal effect; nearly all actives have a fitted effect of over 35% in size
# * marks the source's active call; other numbers are inactive results; i = inactive; ? = inconclusive; · = no result shown; ! = not active in a repeat; [ ] = dose if it differs, or a comment. Compounds with a hit are over-represented: about 7.3% of the library has one in this group of screens. % is scaled to controls: 0 for no effect and ±100 for the full control effect.
SMILES,HCMV inh,FMDV inh,VACV Venus inh,HCV inhibitor,VACV mCherry inh
COc1ccc(CCNC(=O)c2ccc(Cl)c(S(=O)(=O)N3CCCCCC3)c2)cc1,-86*,14µM*,·,2.8µM*,·
CC1CCC(NC(=O)c2ccc3c(c2)S(=O)(=O)c2ccccc2C3=O)CC1 (stereo not drawn),-67*,10%,-16%,-10%,?
O=C(NN=Cc1cc(=O)[nH]c(=O)[nH]1)c1ccncc1,-68*,-16%,-6%,39%,i
COc1cc2c(cc1OC)CN(c1nc(CN3CCOCC3)nc3sc4c(c13)CCCC4)CC2,1,?,?,?,?
O=C(NC(c1ccc(Cl)cc1)c1ccsc1)C1CCN(CCOc2ccc(Cl)cc2)CC1 (stereo not drawn),32,-24%,-8%,·,0%
O=C(Nc1ccc2nc3n(c(=O)c2c1)CCCC3)c1cc([N+](=O)[O-])ccc1F,·,20µM*,-24%,?,-20%
O=C1CCC[C@@H]2[C@H](Cc3ccccc3)[C@@H](O)C[C@@H]3CCN1[C@@H]32,-17,-28%,-8%,?,-17%
O=C(COC(=O)c1cc([N+](=O)[O-])ccc1N1CCOCC1)Nc1ccc(Cl)cc1,-30,?,-18%,?,i
COc1cc2c3cc1Oc1cc(ccc1O)C[C@@H]1c4c(cc(OC)c(O)c4Oc4ccc(cc4)C[C@H]3N(C)CC2)CCN1C,-10,-26%,-17%,7.9µM*!,i
N#Cc1cccc(NC(=O)N2CCCC3(CCN(C(=O)c4cc(C(F)(F)F)cc(C(F)(F)F)c4)CC3)C2)c1,·,-10%,·,·,·
COc1ccccc1NC(=O)N1CCc2[nH]c3ccc(F)cc3c2C1,3,?,?,10µM*,·
CCOc1ccc(S(=O)(=O)NCc2ccc3c(c2)OCO3)cc1NC(C)=O,1,10%,·,-5%,·
COc1ccccc1NC(=O)C1=C(C)NC(SCC(=O)c2ccccc2)=C(C#N)C1c1ccco1 (stereo not drawn),·,?,2%,7.9µM*,-21%
N#Cc1ncc(Br)cn1,·,·,-9%,·,-22%
COc1ccccc1-c1nnc(C2CCN(S(=O)(=O)c3ccc(F)c(C)c3)CC2)o1,-19,-16%,-23%,·,-23%
Cc1ccc(S(=O)(=O)N2CCC(C(=O)Nc3ccc(N4CCOCC4)cc3)CC2)cc1C,-13,-13%,-9%,-6%,i
O=C(Nc1cccc(C(F)(F)F)c1)n1cc(-c2ccccn2)c(N2CCOCC2)n1,-64*,-20%,-10%,9%,i
Cc1ccc2nc(N(Cc3cccnc3)C(=O)c3cccs3)sc2c1,-28,15%,-17%,·,-4%
CCS(=O)(=O)N1CCC(C(=O)Nc2cccc(C(C)=O)c2)CC1,8,-8%,4%,1%,-6%
C[C@@H]1CN([C@@H](C)CO)C(=O)CCCn2cc(nn2)CO[C@H]1CN(C)C(=O)Nc1ccccc1F,2,·,·,·,·
COc1cc2ncnc(NCc3ccc(F)cc3)c2cc1OC,-6,-1%,-15%,?,-29%
COc1ccc(C(CNC(=O)c2cc(S(=O)(=O)N3CCN(c4ccccc4)CC3)ccc2Cl)N(C)C)cc1 (stereo not drawn),-39,?,·,16µM*,·
C=CCc1ccc(OCCOCCOc2ccc(C)cc2[N+](=O)[O-])c(OC)c1,11,?,-35%,11µM*,·
Cc1ccnc(NC(=O)c2cc([N+](=O)[O-])cc([N+](=O)[O-])c2)c1,-22,-12%,-17%,-24%,?
Cc1ccc(C(=O)CSC2=C(C#N)C(c3ccco3)C3=C(CC(C)(C)CC3=O)N2)cc1 (stereo not drawn),-68*,-29%,-30%,?,?
SMILES,HCMV inh,FMDV inh,VACV Venus inh,HCV inhibitor,VACV mCherry inh
Cc1ccc(CNc2ncnc3cc(Cl)ccc23)o1,12,?,-33%,11µM*,·
CC(Sc1nn(-c2ccc(F)cc2)c(=S)s1)C(=O)c1c(N)n(C)c(=O)n(C)c1=O (stereo not drawn),-33,?,-22%,?,?
C[C@@H]1CN([C@@H](C)CO)C(=O)CCCn2cc(nn2)CO[C@H]1CN(C)C(=O)Nc1cccc(F)c1,-17,·,·,·,·
Cc1ccc(-c2nn(-c3cc(N4CCNCC4)ccc3[N+](=O)[O-])c(=O)c3ccccc23)cc1,-68*,-28%,-19%,?,-15%
C=CCN1CC[C@]23c4c5ccc(O)c4OC2C(=O)CC[C@@]3(O)C1C5 (stereo partly drawn),-31,-17%,-14%,2.5µM*,i
C[N+](C)(C)Cc1ccccc1,-13,35µM*,-9%,1%[8.37 µM],-12%
COc1cccc(CN2CC3(CCN(C)CC3)c3c(n(C)c4cc(OC)ccc34)[C@H]2CO)c1,-14,·,·,·,·
CCOc1ccc2c(c1)c1nnc(SCC(=O)NC3CC3)nc1n2C,-17,2%,-19%,-26%,i
O=S(=O)(NCCC1=CCCCC1)c1ccc(Br)cc1,-73*,37%,-13%,-2%,-9%
CC(C)(C)c1ccc(CN(Cc2ccccc2)C(c2ccccn2)c2nnnn2C(C)(C)C)cc1 (stereo not drawn),-29,-22%,-7%,10µM*,-14%
